Screening data (PubChem BioAssay)
IL1B secr inh: inflammasome signaling inhibition, IL-1 beta readout; 360,000 tested, 4.7% active; activity change, % at 57.5 µM; THP-1 LPS/ATP IL-1B secretion, AlphaLISA, 16 h; hits give low values; AID 743279; in the data active means activity change below about -50%; inconclusive means mostly about -30% to -49%
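THP-1 cells pretreated 1 hr with compounds (up to 57.5 uM final), then stimulated with LPS (250 ng/mL final) plus ATP (1.25 mM final); secreted IL-1B measured by AlphaLISA after 16 hr, decreased signal indicating inhibition.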
HT1080 IDH1KD tx: HT-1080 IDH1 knockdown cell toxicity (counter line); 360,000 tested, 2% active; HT-1080 IDH1 knockdown viability, ATP luminescence, 48 h; Potency, µM (series often up to 46.1 µM), for inactives: at the highest dose activity, negative = toxicity, usual class: cytotoxic;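 further: potency means the concentration at half of the fitted maximal effect; 0% = DMSO wells and -100% = cell-free medium wells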
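Knockdown cells (IDH1KD HT-1080) received compounds 2 h after plating at 750 cells/well and were kept 48 h at 37 °C in 5% FBS RPMI. A CellTiter-Glo luminescence read gave % activity for curve fitting.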
TDP1 cell noCPT: qHTS for Inhibitors of human tyrosyl-DNA phosphodiesterase 1 (TDP1): qHTS in cells in absence of CPT. 420,000 tested, 15% active. DT40 Tdp1-/- hTDP1 cells, no CPT, ATP luminescence, 48 h. Potency, µM (highest dose often 46.2 µM), without a hit: at the top dose activity change, negative = growth inhibition, most hits filed as inhibitors; further: potency means the concentration at half of the fitted maximal effect; nearly all actives have a fitted effect of over 55% in size
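Chicken DT40 Tdp1-/- cells stably complemented with human TDP1 were seeded at 400 cells/well with DMSO in place of 20 nM camptothecin. After compound pinning, cells grew at least 48 hr at 37 °C; viability read by CellTiter-Glo luminescence.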
12-LOX inh: ALOX12 (human) lipoxygenase inhibition. P18054. purified 12hLO, xylenol orange hydroperoxide absorbance. 580,000 tested, 1.1% active. Potency, µM (top dose mostly 108 µM), for the others: at the highest dose activity change, negative = inhibition, hits mostly inhibitors. AID 1671190; further: potency means the concentration at half of the fitted maximal effect
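Hydroperoxide product was detected by ferrous iron/xylenol orange as the 573 to 405 nm absorbance ratio. Arachidonic acid at 40 uM (final) was turned over for 30 min at room temperature by 150 nM human 12hLO, pH 7.0 Hepes buffer, after 15 min compound preincubation.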
HT1080-NT tox: kills 2HG-producing HT-1080-NT fibrosarcoma cells; HT-1080-NT fibrosarcoma viability, CellTiter-Glo ATP luminescence, 48 h; Potency, µM (series often up to 46.1 µM), for the others: top-dose activity, negative = less viability, most hits filed as cytotoxic; 360,000 tested, 1.6% active; AID 686970;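 further: NT is the 2HG producing partner of a matched IDH1 knockdown line; potency means the concentration at half of the fitted maximal effect; 0% = DMSO-treated cells and -100% = media-only wells without cells; nearly all actives have a fitted effect of over 55% in size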
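Toxicity toward the 2HG-producing NT line was scored as %Activity, normalised to DMSO and no-cell wells, from CellTiter-Glo luminescence after 48 hours' treatment.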
DT40 TDP1 CPT: growth inhibition of DT40 Tdp1-/-;hTDP1 cells with camptothecin (screen for TDP1 inhibitors). chicken DT40 Tdp1-/-;hTDP1 cells + 20 nM CPT, ATP luminescence, 48 h. Potency, µM (titrated, usually from 46.2 µM), inactives show top-dose activity change, negative = growth inhibition, hits mostly inhibitors. 420,000 tested, 12% active. AID 686979; further: potency means the concentration at half of the fitted maximal effect; nearly all actives have a fitted effect of over 55% in size
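Cell growth measured by CellTiter-Glo luminescence after a minimum 48 h, 37 C compound exposure with 20 nM CPT in Tdp1-knockout DT40 cells stably expressing hTDP1, seeded 400/well; qHTS titration format.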
Numbers without * were called inactive; i = inactive; ? = inconclusive; · = no result given; [ ] = dose if it differs, or a comment. The entries come from a sample that favours hits as a whole. Unless noted, the call rests on the fitted dose curve; in most records, active means well fitted curve in the direction sought with a large enough effect; inconclusive means small, poorly fitted or top-dose-only effect, or another doubt; inactive means no such curve, though single readings can be large; an effect the other way counts as inactive or inconclusive. Unless noted, on the % scale 0 is the no-effect control and ±100 the full control effect.

SMILES	IL1B secr inh	HT1080 IDH1KD tx	TDP1 cell noCPT	12-LOX inh	HT1080-NT tox	DT40 TDP1 CPT
Cc1ccc(-c2nn(-c3cc(N4CCNCC4)ccc3[N+](=O)[O-])c(=O)c3ccccc23)cc1	-182*	?	4.1µM*	-17%	15µM*	3.7µM*
CCC(C(=O)Nc1cccnc1)c1ccccc1 (stereo unspecified)	9	7%	-10%	-3%	1%	-5%
COc1ccc(-c2ccc3c(c2)[C@@H]2C[C@H](N(C)C(=O)Nc4ccccc4)[C@H]([C@H](C)O)C(=O)N2CC3)cc1	-8	-7%	?	2%	-8%	?
COc1ccc(C2CC=C(C(C)=O)CN2S(=O)(=O)c2ccc(C)cc2)cc1 (stereo unspecified)	12	5%	23µM*	-3%	-3%	?
Cc1ncc2n1C(=O)N(C1CCN(C(=O)c3ccccc3F)CC1)C2	·	·	·	7%[176 µM]	·	·
CC(Oc1ccc(C(=O)c2ccccc2)cc1)C(=O)N1CCc2ccccc21 (stereo unspecified)	·	·	·	0%	·	·
O=C(Cn1ncc2c3ccccc3n(Cc3ccccc3F)c2c1=O)NC1CC1	-16	?	1%	-2%	24%	-7%
CCOc1ccc(Nc2nc3ccccc3c3nnc(CC)n23)cc1	·	·	10µM*	-9%	·	15µM*
Cc1ccnc(SCC(=O)N2CCc3ccccc32)n1	-5	5%	-12%	1%	16%	-11%
FC(F)(F)c1cccc(N2CCN(Cc3nnc(-c4ccc5c(c4)OCO5)o3)CC2)c1	·	·	16µM*	-17%	·	?
Cc1[nH]nc(C(F)(F)F)c1N=NN1CCOCC1	-10	?	3.3µM*	-23%	?	2.6µM*
COC(=O)c1c(NC(=O)Cc2ccccc2)sc2c1CCN(C(C)C)C2	?	-5%	?	21%	-15%	?
Cc1ccc(Cl)cc1N1CCN(Cc2nnc(-c3ccc4c(c3)OCO4)o2)CC1	·	·	?	-22%	·	?
CC(=O)c1ccc(NC(=O)Nc2sc3nc4n(c(=O)c3c2C)CCC(C)CC4)cc1 (stereo unspecified)	·	·	8.2µM*	-46%	·	5.8µM*
Cc1ccc(OCc2nnc(SCc3cc(=O)[nH]c4ccccc34)n2-c2ccccc2)cc1	?	?	23µM*	-18%	16µM*	?
COCC(C)n1c(C)cc(C(=O)CSc2nnc(Nc3ccccc3F)s2)c1C (stereo unspecified)	-16	-26%	?	325%	-3%	23µM*
COc1cccc(OC)c1OCCCCc1c(C)n[nH]c1C	2	-3%	?	-20%	1%	26µM*
CCC/C=C/c1ccc(CN2C(CC(C)C)C(=O)N(Cc3cn(CCOCOC)nn3)CCS2(=O)=O)cc1 (stereo unspecified)	-14	8%	-27%	-16%	1%	-15%
CC1=NN(C(N)=S)C(=O)C1N=Nc1ccc(Cl)cc1Cl (stereo unspecified)	-6	-5%	?	0%	-1%	-15%
CN(Cc1ccccc1)S(=O)(=O)c1ccc(Cl)c(C(=O)NCc2ccc3c(c2)OCO3)c1	-3	-11%	?	-14%	-6%	?
Cc1csc(NC(=O)Cc2nn(C)c(=O)c3ccccc23)n1	-8	-11%	8.2µM*	-20%	-8%	10µM*
Cc1ccc(S(=O)(=O)N2CCCC(C(=O)N(Cc3cccs3)C3CC3)C2)cc1 (stereo unspecified)	-9	-11%	13µM*	0%[57.4 µM]	-1%	13µM*
Cc1c(C(=O)Nc2cccc(C(F)(F)F)c2)sc2nc3n(c(=O)c12)CCCC3	·	·	8.2µM*	-5%	·	10µM*
CC(Sc1ccc(Cl)cc1)C(=O)NNC(=O)c1ccccc1O (stereo unspecified)	163	?	7.3µM*	i	?	16µM*
